From PubChem BioAssay (Tox21)
Where “and” joins values, the source holds several entries; their conditions need not be identical. Identical values can stand only once. Unmarked numbers belong to inactive results. Inconclusive results are not listed. Entries that show only a call come without a potency. Calls of active or inactive are those of the source. Unless noted, the call rests on the fitted dose curve; in most records, active means well fitted curve in the direction sought with a large enough effect in the repeat runs; inconclusive means weak or mixed curves; inactive means no such curve, though single readings can be large; an effect the other way counts as inactive or inconclusive.

Experiments:
[1] = target: Thyrotropin receptor (Homo sapiens) (UniProt P16473); test: qHTS assay to identify small molecule antagonists of the thyroid stimulating hormone receptor (TSHR) signaling pathway (AID 1259385; calls by dose curve; further: nearly all actives have a fitted effect of over 20% in size)
Sequence of Thyrotropin receptor (Homo sapiens) (P16473 whole entry, looked up): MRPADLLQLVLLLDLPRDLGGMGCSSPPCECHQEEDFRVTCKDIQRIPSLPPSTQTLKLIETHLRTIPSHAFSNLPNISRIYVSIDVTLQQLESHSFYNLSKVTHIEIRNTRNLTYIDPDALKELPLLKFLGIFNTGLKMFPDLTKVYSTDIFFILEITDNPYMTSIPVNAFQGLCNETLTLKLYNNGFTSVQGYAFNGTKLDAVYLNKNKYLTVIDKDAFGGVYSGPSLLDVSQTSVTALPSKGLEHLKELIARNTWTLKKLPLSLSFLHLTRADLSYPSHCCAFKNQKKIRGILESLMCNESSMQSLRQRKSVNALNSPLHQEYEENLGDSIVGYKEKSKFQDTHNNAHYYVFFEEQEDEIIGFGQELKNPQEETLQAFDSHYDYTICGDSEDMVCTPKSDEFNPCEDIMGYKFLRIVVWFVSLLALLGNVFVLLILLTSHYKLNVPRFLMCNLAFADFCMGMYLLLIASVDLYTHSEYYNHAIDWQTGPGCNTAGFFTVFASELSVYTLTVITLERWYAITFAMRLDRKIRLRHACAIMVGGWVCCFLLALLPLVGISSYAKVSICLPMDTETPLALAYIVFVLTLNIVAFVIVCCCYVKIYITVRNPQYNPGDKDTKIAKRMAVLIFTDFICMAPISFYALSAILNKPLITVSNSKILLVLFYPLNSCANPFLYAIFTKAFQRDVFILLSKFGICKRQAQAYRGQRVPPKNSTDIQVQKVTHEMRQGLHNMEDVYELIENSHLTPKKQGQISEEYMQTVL
Outline: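 TSHR-HEK293 cells (800/well) plated 18 h, then compounds with Ro20-1724 and TSH at 1.5 ng/mL final, 30 min at room temperature. cAMP quantified by HTRF (cAMP-d2/anti-cAMP-cryptate, 1 h); 15 concentrations in triplicate.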

[2] = qHTS assay to identify small molecule agonists of the estrogen receptor alpha (ER-alpha) signaling pathway in the presence of an antagonist - cell viability counter screen (AID 1259386);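 further: cells exposed to compounds for 22 h at 37 °C before the viability read; nearly all actives have a fitted effect of over 30% in size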; further: potency means the concentration at half of the fitted maximal effect
Outline: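 Viability counter screen using VM7Luc4E2 (full-length ER-alpha, four ERE-luciferase). The cells were treated with compounds alongside ICI-182,780 10.0nM for 22hr, and live-cell protease fluorescence was quantified with CellTiter-Fluor.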

[3] = target: Progesterone receptor (Homo sapiens) (UniProt P06401); test: qHTS assay to identify small molecule agonists of the progesterone receptor (PR) signaling pathway (AID 1346784; calls by dose curve; further: nearly all actives have a fitted effect of over 30% in size; further: potency means the concentration at half of the fitted maximal effect)
Sequence of Progesterone receptor (Homo sapiens) (P06401 whole entry, looked up): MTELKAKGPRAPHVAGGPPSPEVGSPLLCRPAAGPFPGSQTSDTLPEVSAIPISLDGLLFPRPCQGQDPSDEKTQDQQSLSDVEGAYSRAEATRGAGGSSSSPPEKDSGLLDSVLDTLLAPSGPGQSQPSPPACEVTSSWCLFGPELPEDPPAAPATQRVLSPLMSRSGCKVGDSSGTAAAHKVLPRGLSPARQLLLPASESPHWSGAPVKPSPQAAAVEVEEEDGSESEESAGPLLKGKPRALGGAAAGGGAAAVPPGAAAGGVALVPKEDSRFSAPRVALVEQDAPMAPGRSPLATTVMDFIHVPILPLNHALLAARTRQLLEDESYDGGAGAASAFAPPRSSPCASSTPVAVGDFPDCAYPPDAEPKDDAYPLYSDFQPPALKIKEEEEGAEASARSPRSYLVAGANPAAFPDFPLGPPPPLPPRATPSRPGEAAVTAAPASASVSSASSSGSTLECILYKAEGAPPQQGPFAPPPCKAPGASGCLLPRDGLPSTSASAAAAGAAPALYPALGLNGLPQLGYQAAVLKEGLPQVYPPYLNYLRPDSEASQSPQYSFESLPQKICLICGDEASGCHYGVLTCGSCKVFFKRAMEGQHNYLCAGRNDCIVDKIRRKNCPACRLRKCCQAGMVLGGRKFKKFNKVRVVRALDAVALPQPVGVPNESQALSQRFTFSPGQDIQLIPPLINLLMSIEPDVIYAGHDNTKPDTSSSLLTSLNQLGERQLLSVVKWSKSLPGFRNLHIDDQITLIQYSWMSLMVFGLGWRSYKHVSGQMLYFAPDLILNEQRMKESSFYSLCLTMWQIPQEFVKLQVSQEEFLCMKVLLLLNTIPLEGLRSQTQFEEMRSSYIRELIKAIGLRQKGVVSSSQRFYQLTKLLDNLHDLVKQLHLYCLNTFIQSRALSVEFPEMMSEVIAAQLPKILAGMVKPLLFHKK
Outline: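 Fluorescence from LiveBLAzer B/G FRET substrate cleavage (2 hr, RT) reported PR activation in PR-UAS-bla HEK 293T cells treated 16 hr at 37C/5% CO2 with compounds; medium contained 2% charcoal-stripped FBS.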

[4] = target: Progesterone receptor (Homo sapiens) (UniProt P06401); test: qHTS assay to identify small molecule antagonists of the progesterone receptor (PR) signaling pathway (AID 1346795; active means well fitted inhibition curve with a large enough effect in the signal ratio in the repeat runs, not every such curve was filed as active; the % refers to the signal ratio)
Outline: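 Fluorescence intensity measured 2 hr after adding beta-lactamase FRET substrate to PR-UAS-bla HEK293T cells that had been co-treated 16 hr with compound and 1 nM R5020 (final concentration) in 2% charcoal-stripped FBS.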

[5] = qHTS assay to identify small molecule agonists of the progesterone receptor (PR) signaling pathway - cell viability counter screen (AID 1346799; calls by dose curve; further: nearly all actives have a fitted effect of over 45% in size)
Outline: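 In parallel with the beta-lactamase readout, cytotoxicity toward PR-UAS-bla HEK293T cells was measured by CellTiter-Glo luminescence following 16 hr compound incubation in 2% charcoal-stripped FBS medium.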

[6] = qHTS assay to identify small molecule agonists of the TGF-beta/Smad signaling pathway - cell viability counter screen (AID 1346829); further: top concentration of the series differs between compounds; nearly all actives have a fitted effect of over 45% in size
Outline: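 SBE-bla HEK 293T cells plated overnight, compound exposure 5 hr at 37 C. Viability read in the same wells by CellTiter-Glo luminescence after 30 min at room temperature, following the beta-lactamase read.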

[7] = qHTS assay to identify small molecule agonists of the TGF-beta/Smad signaling pathway (AID 1346859; active means well fitted activation curve with a large enough effect in the signal ratio in the repeat runs, not every such curve was filed as active; the % refers to the signal ratio; further: series mostly up to about 77 µM)
Outline: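 After overnight seeding, SBE-bla HEK 293T cells are dosed with compounds in DMSO and kept 5 hr at 37 C, 5% CO2. LiveBLAzer-type FRET substrate is then applied for 2 hr at room temperature.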

[8] = Human pregnane X receptor (PXR) small molecule agonists, qHTS cell viability counter screen (AID 1346977); further: nearly all actives have a fitted effect of over 50% in size; further: potency means the concentration at half of the fitted maximal effect
Outline: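 Viability counter screen: CellTiter-Fluor signal in PXR-Luc HepG2 cells, 24hr compound exposure, 37C, 5% CO2.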

[9] = Caspase-3/7 induction in HepG2 cells by small molecules, qHTS assay (AID 1346978); further: nearly all actives have a fitted effect of over 15% in size
Outline: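 Wild-type HepG2 cells, 2,000/well, settled 5 hr at 37 C and 5% CO2, then compound-treated for 17 hr; caspase-3/7 activity read by luminescent Caspase-Glo 3/7 after 30 min at room temperature.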

[10] = Caspase-3/7 induction in CHO-K1 cells by small molecules, qHTS cell viability counter screen (AID 1346979); further: nearly all actives have a fitted effect of over 35% in size; further: potency means the concentration at half of the fitted maximal effect
Outline: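 Viability readout by fluorescence (CellTiter-Fluor) on wild-type CHO-K1 cells exposed for 16hr at 37C and 5% CO2 to compounds delivered in DMSO; reagent incubated 1hr before reading.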

[11] = Caspase-3/7 induction in CHO-K1 cells by small molecules, qHTS assay (AID 1346980); further: nearly all actives have a fitted effect of over 15% in size
Outline: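 Wild-type CHO-K1 cells exposed to compounds for 17hr at 37 C, 5% CO2. Caspase-3/7 activity then measured by Caspase-Glo 3/7 luminescence after 30min at room temperature.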

[12] = Caspase-3/7 induction in HepG2 cells by small molecules, qHTS cell viability counter screen (AID 1346981); further: nearly all actives have a fitted effect of over 30% in size; further: potency means the concentration at half of the fitted maximal effect
Outline: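 Viability determined by CellTiter-Fluor fluorescence in HepG2 wells also used for the luminescent Caspase-Glo 3/7 read. Compounds were present for 16 hr at 37 C, 5% CO2 before reagent addition.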

[13] = target: Nuclear receptor subfamily 1 group I member 2 (Homo sapiens) (UniProt O75469); test: Human pregnane X receptor (PXR) small molecule agonists, qHTS assay (AID 1346982); further: nearly all actives have a fitted effect of over 35% in size; further: potency means the concentration at half of the fitted maximal effect
Sequence of Nuclear receptor subfamily 1 group I member 2 (Homo sapiens) (O75469 whole entry, looked up): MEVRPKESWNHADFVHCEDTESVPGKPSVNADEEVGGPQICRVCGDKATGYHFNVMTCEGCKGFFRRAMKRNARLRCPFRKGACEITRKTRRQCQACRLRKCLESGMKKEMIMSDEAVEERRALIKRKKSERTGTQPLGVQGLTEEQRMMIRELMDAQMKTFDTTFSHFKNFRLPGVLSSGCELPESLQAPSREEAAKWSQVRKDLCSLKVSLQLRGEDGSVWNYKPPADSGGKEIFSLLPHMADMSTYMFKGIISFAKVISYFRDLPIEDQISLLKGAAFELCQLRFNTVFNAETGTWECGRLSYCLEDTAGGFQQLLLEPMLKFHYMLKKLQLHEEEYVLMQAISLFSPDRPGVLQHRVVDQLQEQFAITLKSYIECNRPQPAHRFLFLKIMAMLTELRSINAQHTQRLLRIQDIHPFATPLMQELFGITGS
Outline: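 Compound-induced hPXR transactivation of a CYP3A4 luciferase reporter was scored in HepG2 PXR-Luc cells over 24 hr at 37 C, 5% CO2, by luminescence.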

[14] = target: Thyrotropin-releasing hormone receptor (Homo sapiens) (UniProt P34981); test: qHTS assay to identify small molecule antagonists of the thyrotropin-releasing hormone receptor (TRHR) signaling pathway (AID 1346877; active means well fitted inhibition curve with a large enough effect in the repeat runs, not every such curve was filed as active; further: series mostly up to about 51 µM)
Sequence of Thyrotropin-releasing hormone receptor (Homo sapiens) (P34981 whole entry, looked up): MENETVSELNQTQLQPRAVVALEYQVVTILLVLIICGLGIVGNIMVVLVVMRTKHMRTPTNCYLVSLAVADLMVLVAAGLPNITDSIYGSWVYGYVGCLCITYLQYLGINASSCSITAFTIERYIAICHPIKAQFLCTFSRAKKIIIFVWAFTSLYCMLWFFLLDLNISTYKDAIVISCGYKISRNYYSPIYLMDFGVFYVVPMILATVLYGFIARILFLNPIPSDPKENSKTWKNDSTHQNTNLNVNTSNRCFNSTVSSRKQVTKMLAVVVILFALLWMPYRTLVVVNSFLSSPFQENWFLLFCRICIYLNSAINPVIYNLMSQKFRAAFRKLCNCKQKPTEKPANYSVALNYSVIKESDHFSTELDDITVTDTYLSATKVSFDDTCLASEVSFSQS
Outline: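 Following an 18 h incubation at 37 °C and a 2 h calcium dye load, TRHR-HEK293 cells were exposed to compound (5 min, room temperature) and challenged with TRH, 1 nM final.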

[15] = target: Thyrotropin-releasing hormone receptor (Homo sapiens) (UniProt P34981); test: qHTS assay to identify small molecule agonists of the thyrotropin-releasing hormone receptor (TRHR) signaling pathway (AID 1346891; calls by dose curve;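 further: HEK293 cells expressing TRHR with calcium dye readout; series mostly up to about 58 µM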)
Outline: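 Compounds were tested as agonists at 15 concentrations, in triplicate, on TRHR-Hek293 cells; calcium-sensitive dye fluorescence was recorded for 3 min following addition.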

[16] = target: Nuclear receptor subfamily 1 group I member 2 (Rattus norvegicus) (UniProt Q9R1A7); test: Rat pregnane X receptor (rPXR) activation by small molecules, qHTS assay (AID 1346983); settings: rPXR luciferase reporter cells, One-Glo luminescence, 24 h; hits give high values; further: nearly all actives have a fitted effect of over 20% in size
Sequence of Nuclear receptor subfamily 1 group I member 2 (Rattus norvegicus) (Q9R1A7 whole entry, looked up): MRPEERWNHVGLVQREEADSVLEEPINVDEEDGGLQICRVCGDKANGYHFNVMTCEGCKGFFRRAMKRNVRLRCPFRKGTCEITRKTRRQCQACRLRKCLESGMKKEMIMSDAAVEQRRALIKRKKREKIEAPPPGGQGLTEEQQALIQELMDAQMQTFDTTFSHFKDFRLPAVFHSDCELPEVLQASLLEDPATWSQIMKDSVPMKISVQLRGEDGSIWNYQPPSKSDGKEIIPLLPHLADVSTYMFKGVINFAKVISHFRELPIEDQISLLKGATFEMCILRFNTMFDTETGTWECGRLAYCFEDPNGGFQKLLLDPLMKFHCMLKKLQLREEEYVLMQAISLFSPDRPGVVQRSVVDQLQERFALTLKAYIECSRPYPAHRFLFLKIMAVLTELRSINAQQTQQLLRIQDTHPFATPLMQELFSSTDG
Outline: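 Cell-based rPXR activation assay: rPXR cells, 2,000 per well, rested 5hr at 37 C, then exposed to compounds in DMSO for 24 hr at 37 C. Luciferase activity read by One-Glo luminescence after 30 min at room temperature.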

[17] = qHTS assay to identify small molecule antagonists of the TGF-beta/Smad signaling pathway - cell viability counter screen (AID 1346824); further: nearly all actives have a fitted effect of over 50% in size
Outline: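 SBE-bla HEK 293T cells, incubated overnight, then compound plus 0.25 ng/mL TGF-beta1 (stock added) for 5 hr at 37 C. Viability was read in the same wells by CellTiter-Glo luminescence after 30 min at room temperature.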

[18] = target: Nuclear receptor subfamily 1 group I member 2 (Homo sapiens) (UniProt O75469); test: CYP3A4 induction through human pregnane X receptor (PXR) by small molecules, qHTS assay (AID 1346984); further: nearly all actives have a fitted effect of over 40% in size
Outline: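 Readings come from a luciferase reporter: DPX-2 cells, which are HepG2 cotransfected with PXR and a CYP3A4-promoter construct, were exposed to test compounds for 24 h at 37C before One-Glo detection.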

[19] = target: Nuclear receptor subfamily 1 group I member 2 (Homo sapiens) (UniProt O75469); test: Human pregnane X receptor (PXR) activation by small molecules, qHTS assay (AID 1346985); further: nearly all actives have a fitted effect of over 40% in size
Outline: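 DPX-2 cells (HepG2 co-transfected with a PXR response element and a CYP3A4-promoter luciferase construct) were seeded at 2,000 per well, rested 5 hr at 37C, then exposed to DMSO-dissolved compounds for 24 hr. Activation was read as luciferase luminescence.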

[20] = qHTS assay to identify small molecule antagonists of the progesterone receptor (PR) signaling pathway - cell viability counter screen (AID 1346798); further: series mostly up to about 92 µM; nearly all actives have a fitted effect of over 50% in size
Outline: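 CellTiter-Glo luminescence; PR-UAS-bla HEK293T, 3,000 cells/well; compound + R5020, 16 hr, 37C/5% CO2; 30 min RT before read.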

Structure (SMILES) | outcome [1] | Potency [2] | Potency [3] | Potency [4] | outcome [5] | outcome [6] | outcome [7] | Potency [8] | Potency [9] | Potency [10] | outcome [11] | Potency [12] | Potency [13] | outcome [14] | outcome [15] | max activation [16] [%] | outcome [17] | Potency [18] | outcome [19] | outcome [20]
COc1ccc(N)c(C)c1 | inactive | inactive | inactive | inactive | inactive | inactive | inactive | inactive | inactive | inactive | inactive | inactive | inactive |  |  |  |  |  |  | 
CC1(C)NC(=O)NC1=O | inactive | inactive |  |  | inactive | inactive | inactive | inactive |  | inactive | inactive | inactive | inactive | inactive | inactive |  |  |  |  | 
C=CC(=O)OCCC(=O)O | inactive | inactive | inactive | inactive | inactive | inactive | inactive | inactive | inactive | inactive | inactive | inactive | inactive | inactive | inactive |  |  |  |  | 
COc1cc(OC)c(C(=O)CCCN2CCCC2)c(OC)c1 | inactive | inactive | inactive | inactive | inactive |  | inactive | inactive | inactive | inactive | inactive | inactive |  | inactive | inactive | -3.14 |  |  |  | 
O=C1CCCC1 |  | inactive | inactive | inactive | inactive | inactive |  | inactive |  | inactive | inactive | inactive | inactive | inactive | inactive |  | inactive |  |  | 
Clc1ccccn1 | inactive | inactive | inactive | inactive | inactive | inactive | inactive | inactive | inactive | inactive | inactive | inactive | inactive | inactive | inactive |  |  |  |  | 
C=C(C)[C@H]1CC=C(C)C(=O)C1 | inactive | inactive | inactive | inactive | inactive |  | inactive | inactive | inactive | inactive | inactive | inactive | inactive |  |  |  | inactive |  |  | 
CC(=O)Oc1ccc(C)cc1 |  | inactive | inactive | inactive | inactive | inactive | inactive | inactive |  | inactive | inactive | inactive | inactive | inactive | inactive | -1.62 | inactive | inactive | inactive | 
CCCCCCCCCCCCCCCC(=O)OC(C)C |  | inactive | inactive | inactive | inactive | inactive |  | inactive | inactive | inactive | inactive | inactive | inactive | inactive | inactive | -0.875 | inactive | inactive | inactive | inactive
CC(=O)OC1CC(C)OC(C)O1 (stereo not drawn) |  | inactive | inactive | inactive | inactive | inactive |  | inactive | inactive | inactive | inactive | inactive | inactive | inactive | inactive |  | inactive |  |  | inactive
COc1ccc([N+](=O)[O-])cc1N |  |  | inactive | inactive | inactive | inactive |  | inactive | inactive | inactive | inactive |  |  |  |  |  |  |  |  | inactive
O=S(=O)(O)c1ccc(N=Nc2c(O)ccc3cc(S(=O)(=O)O)ccc23)cc1 |  | 48.8 µM (active) and 27.3 µM (active) | inactive | inactive | inactive | inactive | inactive | 39.8 µM (active) and 30.6 µM (active) | inactive | 54.7 µM (active) and 27.3 µM (active) | inactive | 54.7 µM (active) and 30.6 µM (active) | inactive | inactive | inactive |  |  |  |  | 
C=CCc1ccc(OC)c(OC)c1 | inactive | inactive |  |  | inactive | inactive | inactive | inactive | inactive | inactive | inactive | inactive | inactive |  |  |  | inactive |  |  | inactive
C[C@]12CCC(=O)C=C1CC[C@@H]1[C@@H]2[C@@H](O)C[C@@]2(C)[C@H]1CC[C@]2(O)C(=O)CO | inactive | inactive | 30.9 µM (active) |  | inactive | inactive | inactive | inactive | inactive | inactive | inactive | inactive |  | inactive | inactive | 9.15 | inactive |  |  | inactive
Nc1ccc(Cl)c(N)c1 | inactive | inactive | inactive | inactive | inactive |  |  | inactive | inactive | inactive | inactive | inactive | 61.3 µM (active) |  |  |  |  |  |  | 
NC(=S)NNC(N)=S | inactive | inactive | inactive | inactive | inactive |  | inactive | inactive |  | inactive | inactive |  | inactive | inactive | inactive |  | inactive |  |  | 
CCNc1cccc(C)c1 | inactive | inactive | inactive | inactive | inactive |  |  | inactive |  | inactive | inactive | inactive | inactive |  |  |  | inactive |  |  | 
NCCNCCN |  | inactive | inactive | inactive | inactive | inactive |  | inactive | inactive | inactive | inactive | inactive | inactive | inactive | inactive |  | inactive |  |  | 
Cc1ccc(C(C)C)c(O)c1 |  | inactive | inactive | inactive | inactive | inactive | inactive | inactive |  | inactive | inactive | inactive | inactive | inactive | inactive | -2.47 | inactive | inactive | inactive | 
